Bioassay records from PubChem.
GDH-TPI counter-1 = counter-screen for M. tuberculosis FBA inhibitors: GDH-TPI coupled enzymes. GDH-TPI coupled enzyme counterscreen, NADH absorbance. inhibition, % at 4.8 µM. hit rate 1.2% among 360,000; in the data active = inhibition above about 30%;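 also: 0% = DMSO wells and 100% = wells lacking the enzyme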
BoNT-F LC inh = BoNT F light chain protease inhibition. Multiplex microsphere protease cleavage assay, flow cytometry. inhibition, % at 10 µM. hit rate 0.22% among 360,000. AID 588497; in the data active = inhibition above about 35%, passing the limit was not always enough; inconclusive = no clear call, values can overlap the other calls; also: plate controls were buffer without enzyme for full effect and enzyme alone for no effect
Autofluor counter = flagged as autofluorescent in microsphere protease counterscreen; compound autofluorescence counterscreen, microsphere flow cytometry; hits give high values; fluorescence intensity (concentration not given with the values); hit rate 3.1% among 360,000; AID 624483; in the data active = fluorescence intensity above about 16000; inconclusive = no clear call, values can overlap the other calls
Mtb FBA inh = inhibitors of M. tuberculosis fructose-bisphosphate aldolase; P9WQA3; purified M. tuberculosis FBA, fluorescence read-out; inhibition, % at 1 µM; hit rate 2.3% among 360,000; AID 588726; in the data active = inhibition above about 27%;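 also: 0% = vehicle and 100% = reference inhibitor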
Target sequence (P9WQA3 whole entry, looked up): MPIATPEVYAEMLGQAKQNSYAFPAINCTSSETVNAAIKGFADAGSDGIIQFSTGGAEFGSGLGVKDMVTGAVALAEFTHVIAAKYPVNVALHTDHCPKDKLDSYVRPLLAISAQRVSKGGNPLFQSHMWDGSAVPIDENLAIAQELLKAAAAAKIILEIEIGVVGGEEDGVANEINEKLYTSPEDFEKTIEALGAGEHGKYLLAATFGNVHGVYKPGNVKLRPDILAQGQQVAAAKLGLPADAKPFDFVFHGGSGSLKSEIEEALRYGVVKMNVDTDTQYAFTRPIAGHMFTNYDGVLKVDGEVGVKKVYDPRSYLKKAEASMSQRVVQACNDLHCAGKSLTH
BoNT A protease = blocks Botulinum neurotoxin A light chain protease. multiplex microsphere protease substrate cleavage, flow cytometry. inhibition, % at 10 µM. hit rate 0.17% among 360,000; also: plate controls were buffer without enzyme for full effect and enzyme alone for no effect
Anthrax LF prot = anthrax lethal factor protease inhibition. multiplex microsphere protease cleavage assay, LF. inhibition, % at 10 µM. hit rate 0.12% among 360,000. AID 588501; also: plate controls were buffer without enzyme for full effect and enzyme alone for no effect
Mtb FBA inh conf = Mtb FBA inhibition, confirmed; shares compounds with Mtb FBA inh; purified M. tuberculosis FBA, fluorescence read-out; inhibition, % at 1 µM; hit rate 78% among 5,600; in the data active = inhibition above about 27%;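 also: 0% = vehicle wells and 100% = reference inhibitor wells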
GDH-TPI counter-2 = counter-screen for M. tuberculosis FBA inhibitors: GDH-TPI coupled enzyme inhibition. shares compounds with Mtb FBA inh. GDH-TPI coupled enzyme counterscreen, fluorescence. inhibition, % at 1 µM. hit rate 81% among 5,600; in the data active = inhibition above about 10%
GDH-TPI dose = GDH-TPI dose response counter-screen for Mtb FBA. shares compounds with Mtb FBA inh. GDH-TPI coupled enzyme assay, fluorescence, artifact counterscreen. IC50, µM. hit rate 79% among 170. AID 652145; call rule not given here
Numbers without * were called inactive; ? = inconclusive; nt = no result given; + = active, no number. Shown are actives, neighbours in structure and some others; about 6.6% of the full set was active somewhere. Rule as the data show it, unless noted: active = inhibition above about 30%; inconclusive = no clear call, values can overlap the other calls; inactive = below that.

SMILES	GDH-TPI counter-1	BoNT-F LC inh	Autofluor counter	Mtb FBA inh	BoNT A protease	Anthrax LF prot	Mtb FBA inh conf	GDH-TPI counter-2	others
CCc1ccc(C(O)c2ncc(-c3cccc(C(F)(F)F)c3)[nH]2)cc1 (centres undefined)	8	-7	3805	0	-1	-1	nt	nt
COc1ccc(N(Cc2ccccc2)S(=O)(=O)c2cc(C(=O)O)ccc2Cl)cc1	-8	-15	3865	2	-2	-9	nt	nt
COc1cc2c3c(c1)C(C)=CC(C)(C)N3C(=O)C2=O	9	0	4223	29*	0	-7	0	0
CCCNC(=O)c1ccc2nc(-c3ccccc3)c(-c3ccccc3)nc2c1	20	-8	3966	31*	1	1	62*	41*
N#Cc1c(N)nc2c(c1-c1ccccc1)CCC2	11	-7	2932	61*	0	0	119*	91*
Cc1c(Cc2ccccc2)c(=O)oc2cc(OCC(=O)NC(Cc3ccc(Cl)cc3)C(=O)O)ccc12 (centres undefined)	13	-3	4187	92*	0	0	170*	151*
O=C(CCCn1c(SCC(=O)Nc2ccccc2Cl)nc2ccccc2c1=O)NCC1CCCO1 (centres undefined)	-2	-9	4850	3	-2	-2	nt	nt
Cc1cc(-c2ccccc2)nc2oc3c(c12)NC(=O)CN(c1ccccc1)C3=O	10	8	3901	5	2	6	nt	nt
CCc1cc(=O)n2c([nH]c3ccccc32)c1C#N	1	-12	3478	66*	0	-1	60*	50*
Cc1ccc(S(=O)(=O)N2CCC(C(=O)N[C@@H](C)C(=O)NCC3CCCO3)CC2)cc1 (some centres undefined)	-1	-2	4287	-1	0	-3	nt	nt
COc1ccccc1NCCC(=O)OCC(=O)Nc1ccccc1F	12	0	8775	3	2	7	nt	nt
Cc1ccc2c(c1)N(C(C)C(=O)N1CCC3(CC1)OCCO3)C(=O)CO2 (centres undefined)	-11	-2	5671	-1	0	-2	nt	nt
O=C(CN1C(=O)CCC1=O)Nc1nc(-c2nc3ccccc3s2)cs1	-2	6	5067	34*	0	-4	10	4
CCOC(=O)C1CCN(S(=O)(=O)c2ccc3c4c(cccc24)C(=O)N3CC)CC1	27	1	3748	43*	0	11	49*	30*
COc1ccccc1NC(=O)c1coc(=O)c(Br)c1	5	?	3555	63*	1	-2	52*	46*
CCOC(=O)COc1ccc(-c2nnc(-c3ccccc3)o2)cc1	7	8	13910	59*	5	-19	41*	35*
CCOC(=O)Cc1cc(-c2ccc(OC)cc2)nc2ccc3ccccc3c12	3	2	2271	35*	1	-2	110*	89*
O=C(O)CN1C(=O)/C(=C/c2cccc(Cl)c2)Oc2ccccc21	18	?	4006	67*	-2	-8	+	+
COC(=O)C1CSC(C(=O)OC)N1C(=O)CN1CCN(c2ccccc2)CC1 (centres undefined)	7	4	4504	1	0	4	nt	nt
CCCn1nc2cc(C(=O)NCc3ccc(C)cc3)ccc2c1OCC	1	-4	4011	52*	0	0	86*	63*
CCc1c(C)nc2c(-c3ccccc3)c[nH]n2c1=O	6	-23	3781	33*	-9	-2	15	9	GDH-TPI dose=8.1*
O=C(Nc1ccc(S(=O)(=O)N2CCOCC2)cc1)c1ccc(Cl)cc1	4	2	4377	2	0	-1	nt	nt
c1ccc2c(c1)oc1c(-c3cccc4nccn34)cccc12	19	3	2948	90*	0	-9	50*	44*
NS(=O)(=O)c1ccc(CCNC(=O)C2CC(=O)N(Cc3ccccc3Cl)C2)cc1 (centres undefined)	-1	-5	4205	-1	-1	-8	nt	nt
Cc1cc(=O)oc2cc(NC(=S)NCc3ccccn3)ccc12	9	-4	4274	24	0	-4	nt	nt
SMILES	GDH-TPI counter-1	BoNT-F LC inh	Autofluor counter	Mtb FBA inh	BoNT A protease	Anthrax LF prot	Mtb FBA inh conf	GDH-TPI counter-2	others
OCCNc1nc(N2CCN(c3ccccc3)CC2)nc2ccccc12	13	-3	3926	107*	0	12	+	177*
CNS(=O)(=O)c1cc(S(=O)(=O)NC)c2cccc3c2c1NC3=O	23	0	4390	31*	-7	-5	92*	77*
CN1C(=S)SC(C)(C)C1/[N+]([O-])=C/c1cccnc1 (centres undefined)	-10	-2	4258	-2	0	-1	nt	nt
Cc1oc2cc([N+](=O)[O-])c(O)c([N+](=O)[O-])c2c1C(=O)c1ccc(Cl)cc1	31*	-2	?	72*	-2	3	14	13*
CCC(=O)Oc1ccc(NC(=O)c2ccc(S(=O)(=O)N3CCCC3)cc2)cc1	9	-2	2856	5	0	3	nt	nt
CC(C)(C)c1ccc(C(=O)C2CCCN(C(=O)CCn3cncn3)C2)cc1 (centres undefined)	8	2	5522	-1	2	-1	nt	nt
COc1cccc(CN(C(=O)c2ccc([N+](=O)[O-])cc2)C2CCS(=O)(=O)C2)c1 (centres undefined)	12	-8	?	64*	-2	-6	101*	79*
O=C(COC(=O)c1ccccc1NCCO)NCCc1ccccc1	3	-6	6222	77*	0	-2	47*	38*
O=C1NC[C@@H](CCCCN2C[C@H](Cc3ccc(O)cc3)N(CCc3ccccc3)C(=O)C2=O)N(CCc2ccc(O)cc2)C1=O	nt	-2	6009	nt	1	8	nt	nt
COc1ccc2c(c1)oc(=O)c1ccccc12	5	-1	6362	88*	0	0	41*	31*
O=C(NCc1ccncc1)C1Cc2c(-c3ccc4c(c3)OCO4)ccnc2O1 (centres undefined)	-4	0	3666	45*	0	3	59*	44*
CC(=O)OC1=Cc2c(ccc3ccc(=O)oc23)OC1(C)C	14	13	1948	22	0	-6	nt	nt
CCCc1cc(=O)oc2cc(C)cc(OC(C)C(=O)NCC(O)c3ccccc3)c12 (centres undefined)	2	4	5079	76*	3	-1	3	0
